Reference: PubChem BioAssay
The source made the active and inactive calls.

System: not listed separately
Assay: S. cerevisiae growth modulation with rapamycin, primary screen, strain BY4716, OD600, 96 h (AID 1091); also: test concentration not given here
Conditions: higher = more signal, called active from +8 up or from −8 down

Row | Compound | z-score
1 | COc1ccc(CN(C2=CC[C@@]3(C(N)=O)C(=O)C(Cl)=C(Cl)C(=O)[C@@]3(C#N)C2)S(=O)(=O)c2ccc(Br)cc2)cc1 | -0.266 (inactive)
2 | COC(=O)c1cn(C[C@@H](Cc2ccccc2)NC(=O)N[C@H](CO)CCc2oc(C(C)=O)c(C(=O)OC)c2C(=O)OC)nn1 | -0.338 (inactive)
3 | CCOC(=O)C[C@H]1[C@H](OC(=O)c2cc3ccccc3oc2=O)[C@@H](NC(=O)c2ccc(-c3ccccc3)cc2)c2cc(OCCCO)ccc2N1C(=O)c1ccccc1 | 0.117 (inactive)
4 | COC(=O)[C@@]1(Cc2ccc(OC)cc2)[C@H]2c3cc(C(=O)N(C)C)n(C[C@H](O)CO)c3C[C@H]2CN1C(=O)c1ccccc1 | 0.878 (inactive)
5 | CC(C)[Si](C#C[Si](C(C)C)(C(C)C)C(C)C)(O[C@H](C)c1cn([C@H](CO)Cc2ccccc2)nn1)C(C)C | -0.356 (inactive)
6 | CCOC(=O)C1=CC[C@@H](c2ccccc2C(F)(F)F)N(S(=O)(=O)c2ccc(C)cc2)[C@H]1c1ccc(C#N)cc1 | 3.51 (inactive)
7 | C[N+](C)(C)CCCC[C@@H]1NC(=O)[C@H]2C[C@@H](C(=O)NCCCCCCN)[C@@H](c3ccc(O)cc3)N2C1=O | 1.13 (inactive)
8 | CC(C)N1CC=CC23O[C@@H]4C=CCOC(=O)[C@@H]4[C@H]2C(=O)N(CCCO)[C@@H]3C1=O (stereo partly drawn) | -1.58 (inactive)

Target: Torsin-1A-interacting protein 2 (Homo sapiens) (UniProt Q8NFQ8)
Sequence (Q8NFQ8 whole entry, looked up): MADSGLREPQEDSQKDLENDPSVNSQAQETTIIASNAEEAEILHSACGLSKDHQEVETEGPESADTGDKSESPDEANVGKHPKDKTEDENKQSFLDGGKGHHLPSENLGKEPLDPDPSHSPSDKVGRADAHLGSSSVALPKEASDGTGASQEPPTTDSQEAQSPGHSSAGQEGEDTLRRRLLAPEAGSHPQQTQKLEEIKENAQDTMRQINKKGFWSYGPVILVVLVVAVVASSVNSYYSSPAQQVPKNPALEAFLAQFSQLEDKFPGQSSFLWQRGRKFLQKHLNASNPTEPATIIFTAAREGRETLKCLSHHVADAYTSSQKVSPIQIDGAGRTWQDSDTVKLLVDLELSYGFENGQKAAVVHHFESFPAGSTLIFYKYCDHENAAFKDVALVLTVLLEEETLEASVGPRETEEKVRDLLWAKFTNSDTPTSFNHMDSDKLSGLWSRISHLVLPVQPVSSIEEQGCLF
Assay: LULL1 binders on small-molecule microarray, primary screen, cell lysate, human LULL1 lysate, 635/667 nm fluorescence (AID 1092);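 also: probe is lysate of COS7 cells overexpressing human LULL1; score merges per-feature 667 nm fluorescence with signal-to-noise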
Conditions: hLULL1 lysate binding, 635 nm fluorescence, higher = more signal

Row | Compound | composite z-score
9 | COC(=O)C(CC#Cc1ccc2c(c1)[C@]1(C(=O)N2)[C@H](C(=O)N2CCN(c3ncccn3)CC2)[C@H]2C(=O)O[C@H](c3ccccc3)[C@H](c3ccccc3)N2[C@@H]1c1ccc(OCCO)cc1)C(=O)OC | 2.76
10 | COCCOC(=O)N1C(=O)[C@@]2(c3cc(C#CC4=CCCCC4)ccc31)[C@H](c1ccccc1OCCO)N1[C@H](c3ccccc3)[C@H](c3ccccc3)OC(=O)[C@H]1[C@@H]2C(=O)N1CCCCCCC1 | 2.9
11 | CCOC(=O)C[C@H]1[C@H](OC(=O)c2ccc(C(=O)c3ccccc3)cc2)[C@@H](NC(=O)Cc2ccc(OC)cc2)c2cc(OCCCO)ccc2N1C(=O)c1ccccc1 | 1.19
12 | C=CC[C@@]1(C(=O)N2CCOCC2)N=C(c2ccc(OCCCO)cc2)O[C@@H]1c1ccccc1CN=[N+]=[N-] | 3.28
13 | NC(=O)NCC#Cc1ccc2c(c1)[C@]1(C(=O)N2)[C@H](C(=O)NC[C@H](O)c2ccccc2)[C@H]2C(=O)O[C@H](c3ccccc3)[C@H](c3ccccc3)N2[C@@H]1c1ccc(OCCO)cc1 | 1.21
14 | C=C(COC)/C(=C/C[C@H](OC(=O)c1ccncc1)c1ccccc1OCCO)c1cnc2ccccc2c1 | 2.94
15 | [N-]=[N+]=Nc1ccccc1C[C@]1(C(N)=O)N=C(c2ccc(OCCCO)cc2)O[C@H]1c1ccccc1N=[N+]=[N-] | 2.89
16 | CN1C(=O)C2C=CC(C(O)c3ccccn3)N(N(c3ccccc3)c3ccccc3)C2C1=O (stereo not drawn) | 1.87
17 | NCCCCCCNC(=O)[C@@H]1C[C@@H]2C(=O)N[C@@H](CCCCN)C(=O)N2[C@@H]1c1cccc(OCCO)c1 | 2.14
18 | O=C1N(Cc2ccccc2)c2ccccc2[C@@H]2OC(c3ccc(OCCCO)cc3)=N[C@]12Cc1ccccc1 | 2.93
19 | CCCCCCCCCCC(O)C1C=CC2C(=O)N(C)C(=O)C2N1NC(=O)OC(C)(C)C (stereo not drawn) | 2.18
20 | OCCCC1=CC(c2ccc(CN3CCCC3)cc2)N(Cc2sc3ccccc3c2Cl)CC1 (stereo not drawn) | 1.22
21 | [N-]=[N+]=Nc1ccccc1[C@@H]1OC(c2ccc(OCCCO)cc2)=N[C@]1(Cc1ccccc1)C(=O)NCC(O)CO (stereo partly drawn) | 2.65
22 | C=CCC(OC(C)=O)[C@@H]1[C@@H](N(Cc2cc3ccccc3o2)C(=O)c2ccc(-c3ccccc3)cc2)c2cc(OCCCO)ccc2N1C(=O)c1ccc2ccccc2c1 (stereo partly drawn) | 1.1
23 | Cc1cc(C)c(C(O)C2C=CC3C(=O)N(c4ccccc4)C(=O)C3N2Nc2ccc(C(C)C)cc2)c(C)c1 (stereo not drawn) | 3.42
24 | COc1cc(OC)c(C(O)C2C=CC3C(=O)N(c4ccccc4)C(=O)C3N2Nc2ccccc2)cc1Br (stereo not drawn) | 2.53
25 | CO[C@H]1O[C@H](CO)[C@@H](OC(=O)Nc2ccccc2-c2ccccc2)[C@H](OC(=O)Nc2ccc3c(c2)OCO3)[C@H]1OC(=O)Nc1ccc2c(c1)OCO2 | 3.25
26 | CC1CC/C=C\[C@H]2OC34C=CCN(c5ccc(Cl)cc5)C(=O)[C@H]3N(CCCCCO)C(=O)[C@]4(C)C2C(=O)O1 (stereo partly drawn) | -1

Row | Compound | composite z-score
27 | CC(C)N1C(=O)c2ccccc2[C@@H](C(=O)NC2CC2)[C@@H]1c1ccc(CO)cc1 | 0.968
28 | COCCCNC(=O)[C@@]1(Cc2ccccc2CN=[N+]=[N-])N=C(c2ccc(OCCCO)cc2)O[C@H]1c1ccccc1 | 3.26
29 | COc1ccc([Si](C)(C)[C@@H]2[C@@H](CCO)O[C@]3(C(=O)N(Cc4ccc(N5CCCCC5=O)cc4)c4ccccc43)[C@H]2C)cc1 | 2.09
30 | C=C(/C(=C/C[C@@H](OC(C)=O)c1cccc(OCCO)c1)c1cc(C(=O)OC)ccc1OC)C(C)C | 1.69
31 | C=C(COC)C(=O)CC[C@@H](OC(=O)c1cccnc1)c1ccc(OCCO)cc1 | 0.204
32 | CN(C)c1ccc(C(O)C2C=CC3C(=O)N(c4ccccc4)C(=O)C3N2Nc2ccc([N+](=O)[O-])cc2)cc1 (stereo not drawn) | 2.98
33 | C=C[C@@H](COC(C)=O)N(C(=O)OC(C)(C)C)S(=O)(=O)c1ccc(Br)cc1 | 0.519
34 | CCCC[C@@H](O)C1=C(COc2ccccc2)C[C@H]2C(=O)N(C)C(=O)[C@H]2[C@H]1CO | -0.988
35 | COC(=O)c1ccc([C@H](NC(=O)c2ccco2)[C@]2(C)C[C@H]2C2CCCCC2)cc1 | 1.45
36 | COc1ccc(CN(C2=CC[C@@]3(C(N)=O)C(=O)C(Cl)=C(Cl)C(=O)[C@@]3(C#N)C2)S(=O)(=O)c2ccc(Br)cc2)cc1 | 3.31
37 | COC(=O)c1cn(C[C@@H](Cc2ccccc2)NC(=O)N[C@H](CO)CCc2oc(C(C)=O)c(C(=O)OC)c2C(=O)OC)nn1 | 0.985
38 | CCOC(=O)C[C@H]1[C@H](OC(=O)c2cc3ccccc3oc2=O)[C@@H](NC(=O)c2ccc(-c3ccccc3)cc2)c2cc(OCCCO)ccc2N1C(=O)c1ccccc1 | 1.21
39 | COC(=O)[C@@]1(Cc2ccc(OC)cc2)[C@H]2c3cc(C(=O)N(C)C)n(C[C@H](O)CO)c3C[C@H]2CN1C(=O)c1ccccc1 | 2.92
40 | CC(C)[Si](C#C[Si](C(C)C)(C(C)C)C(C)C)(O[C@H](C)c1cn([C@H](CO)Cc2ccccc2)nn1)C(C)C | 1.76
41 | CCOC(=O)C1=CC[C@@H](c2ccccc2C(F)(F)F)N(S(=O)(=O)c2ccc(C)cc2)[C@H]1c1ccc(C#N)cc1 | 2.56
42 | C[N+](C)(C)CCCC[C@@H]1NC(=O)[C@H]2C[C@@H](C(=O)NCCCCCCN)[C@@H](c3ccc(O)cc3)N2C1=O | 1.57
43 | CC(C)N1CC=CC23O[C@@H]4C=CCOC(=O)[C@@H]4[C@H]2C(=O)N(CCCO)[C@@H]3C1=O (stereo partly drawn) | 2.41
